# Source: the supplement of paper PMC10037445
# In all, about 2,900 compounds were measured (“NF-kB SEAP reporter activity, fold change vs agonist alone”: median about 0.99, highest 2% from about 2.6 on). Shown is part of a subset that was picked to be rich in the highest values.
# Tests used:
# RAW-Dual [1] = assay: NF-kB SEAP reporter activity, fold change vs agonist alone; higher = enhanced NF-kB activity
# Outline: (§1)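 RAW-Dual macrophages (50,000 cells/well in DMEM, 384-well plates) received 50 nL of library stock by pin tool, then a PRR agonist 1 h later, and were kept at 37 °C, 5% CO2. After 20 hours, supernatant was read for IRF by QuantiLuc luminescence and for NF-κB by QuantiBlue absorbance at 620 nm. Reporter activity is fold change over agonist-alone wells. Cytotoxic wells had IncuCyte confluency below 70% of agonist controls in both mask sets.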
# RAW-Dual [2] = assay: NF-kB SEAP reporter activity, fold change vs agonist alone; cytotoxicity flag (confluency mask): not cytotoxic; higher = enhanced NF-kB activity
# Outline: as §1
# RAW-Dual [3] = assay: NF-kB SEAP reporter activity, fold change vs agonist alone; cytotoxicity flag (confluency mask): cytotoxic (confluency <70% of control); higher = enhanced NF-kB activity
# Outline: as §1
# [4] = library stock concentration (final ~1000-fold dilution): 10 mM, cytotoxicity flag (confluency mask): not cytotoxic, agonist: MPLA (TLR4) […]
# [5] = agonist: ODN 1826 (TLR9) 0.5 ug/mL
# [6] = agonist: Pam2CSK4 (TLR2/6) 0.1 ug/mL
# [7] = agonist: Pam3CSK4 (TLR2/1) 0.1 ug/mL
# [8] = library stock concentration (final ~1000-fold dilution): 10 mM, cytotoxicity flag (confluency mask): cytotoxic (confluency <70% of control), agonist: Imiquimod (TLR7) […]
# [9] = library stock concentration (final ~1000-fold dilution): 10 mM, cytotoxicity flag (confluency mask): cytotoxic (confluency <70% of control), agonist: MPLA (TLR4) […]
# [10] = library stock concentration (final ~1000-fold dilution): 10 mM, cytotoxicity flag (confluency mask): not cytotoxic, agonist: Imiquimod (TLR7) […]
smiles,measurement,setting,value
O=P(O)(O)Oc1cccc2ccccc12,NF-kB SEAP reporter activity,RAW-Dual [1]; [4],1.08
O=P(O)(O)Oc1cccc2ccccc12 (library stock concentration (final ~1000-fold dilution): 10 mM),NF-kB SEAP reporter activity,RAW-Dual [2]; agonist: LPS (TLR4) 0.1 ug/mL,1.05
same,NF-kB SEAP reporter activity,RAW-Dual [2]; [5],0.917
same,NF-kB SEAP reporter activity,RAW-Dual [2]; [6],1.16
same,NF-kB SEAP reporter activity,RAW-Dual [2]; [7],0.879
O=C(/C=C/c1cncc(F)c1)c1c(-c2ccccc2)c2cc(Cl)ccc2[nH]c1=O (library stock concentration (final ~1000-fold dilution): 10 mM),NF-kB SEAP reporter activity,RAW-Dual [3]; agonist: LPS (TLR4) 0.1 ug/mL,0.257
same,NF-kB SEAP reporter activity,RAW-Dual [3]; [5],0.212
same,NF-kB SEAP reporter activity,RAW-Dual [3]; [6],0.0981
same,NF-kB SEAP reporter activity,RAW-Dual [3]; [7],0.253
O=C(/C=C/c1cncc(F)c1)c1c(-c2ccccc2)c2cc(Cl)ccc2[nH]c1=O,NF-kB SEAP reporter activity,RAW-Dual [1]; [8],0.157
same,NF-kB SEAP reporter activity,RAW-Dual [1]; [9],0.259
COC1/C=C/OC2(C)Oc3c(C)c(O)c4c(O)c(c(/C=N/N5CCN(C6CCCC6)CC5)c(O)c4c3C2=O)NC(=O)/C(C)=C/C=C/C(C)C(O)C(C)C(O)C(C)C(OC(C)=O)C1C (stereo unspecified),NF-kB SEAP reporter activity,RAW-Dual [1]; [10],1.11
same,NF-kB SEAP reporter activity,RAW-Dual [1]; [4],0.969
COC1/C=C/OC2(C)Oc3c(C)c(O)c4c(O)c(c(/C=N/N5CCN(C6CCCC6)CC5)c(O)c4c3C2=O)NC(=O)/C(C)=C/C=C/C(C)C(O)C(C)C(O)C(C)C(OC(C)=O)C1C (stereo unspecified) (library stock concentration (final ~1000-fold dilution): 10 mM),NF-kB SEAP reporter activity,RAW-Dual [2]; agonist: LPS (TLR4) 0.1 ug/mL,1.56
same,NF-kB SEAP reporter activity,RAW-Dual [2]; [5],0.892
same,NF-kB SEAP reporter activity,RAW-Dual [2]; [6],0.643
same,NF-kB SEAP reporter activity,RAW-Dual [2]; [7],0.742
O=C(O)CC[C@@H](O)C(=O)O (library stock concentration (final ~1000-fold dilution): 10 mM water),NF-kB SEAP reporter activity,RAW-Dual [2]; agonist: LPS (TLR4) 0.1 ug/mL,1.44
same,NF-kB SEAP reporter activity,RAW-Dual [2]; [5],1.16
same,NF-kB SEAP reporter activity,RAW-Dual [2]; [6],1.17
same,NF-kB SEAP reporter activity,RAW-Dual [2]; [7],1.12
O=C(O)CC[C@@H](O)C(=O)O,NF-kB SEAP reporter activity,"RAW-Dual [1]; library stock concentration (final ~1000-fold dilution): 10 mM water, cytotoxicity flag (confluency mask): not cytotoxic, agonist: Imiquimod (TLR7) […]",0.93
same,NF-kB SEAP reporter activity,"RAW-Dual [1]; library stock concentration (final ~1000-fold dilution): 10 mM water, cytotoxicity flag (confluency mask): not cytotoxic, agonist: MPLA (TLR4) […]",1.07
CC1(C)OCC(COC(=O)CCc2ccc(OCC(O)CNCCNC(=O)N3CCOCC3)cc2)O1.Cl (stereo unspecified) (library stock concentration (final ~1000-fold dilution): 10 mM),NF-kB SEAP reporter activity,RAW-Dual [2]; agonist: LPS (TLR4) 0.1 ug/mL,0.799
same,NF-kB SEAP reporter activity,RAW-Dual [2]; [5],0.908
same,NF-kB SEAP reporter activity,RAW-Dual [2]; [6],1.04
same,NF-kB SEAP reporter activity,RAW-Dual [2]; [7],0.926
CC1(C)OCC(COC(=O)CCc2ccc(OCC(O)CNCCNC(=O)N3CCOCC3)cc2)O1.Cl (stereo unspecified),NF-kB SEAP reporter activity,RAW-Dual [1]; [10],0.97
same,NF-kB SEAP reporter activity,RAW-Dual [1]; [4],1.01
CC(C)(C)OC(=O)Nc1ccc(-c2cc(C(=O)NCCCCCCC(=O)NO)no2)cc1,NF-kB SEAP reporter activity,RAW-Dual [1]; [8],0.912
same,NF-kB SEAP reporter activity,RAW-Dual [1]; [9],1.81
CC(C)(C)OC(=O)Nc1ccc(-c2cc(C(=O)NCCCCCCC(=O)NO)no2)cc1 (library stock concentration (final ~1000-fold dilution): 10 mM),NF-kB SEAP reporter activity,RAW-Dual [3]; agonist: LPS (TLR4) 0.1 ug/mL,6.9
same,NF-kB SEAP reporter activity,RAW-Dual [3]; [5],1.11
same,NF-kB SEAP reporter activity,RAW-Dual [3]; [6],1.33
same,NF-kB SEAP reporter activity,RAW-Dual [3]; [7],1.21
CC(C)C1C(=O)NC(CCCNC(=N)N)C(=O)NCC(=O)NC(CC(=O)O)C(=O)NC(Cc2ccccc2)C(=O)N1C.O=C(O)C(F)(F)F (stereo unspecified),NF-kB SEAP reporter activity,RAW-Dual [1]; [10],0.977
same,NF-kB SEAP reporter activity,RAW-Dual [1]; [4],1.11
CC(C)C1C(=O)NC(CCCNC(=N)N)C(=O)NCC(=O)NC(CC(=O)O)C(=O)NC(Cc2ccccc2)C(=O)N1C.O=C(O)C(F)(F)F (stereo unspecified) (library stock concentration (final ~1000-fold dilution): 10 mM),NF-kB SEAP reporter activity,RAW-Dual [2]; agonist: LPS (TLR4) 0.1 ug/mL,0.99
same,NF-kB SEAP reporter activity,RAW-Dual [2]; [5],1.01
same,NF-kB SEAP reporter activity,RAW-Dual [2]; [6],0.985
same,NF-kB SEAP reporter activity,RAW-Dual [2]; [7],0.921
CC(=O)OC1(C(C)=O)CCC2C3C=C(C)C4=CC(=O)CCC4(C)C3CCC21C (stereo unspecified),NF-kB SEAP reporter activity,RAW-Dual [1]; [10],1.21
same,NF-kB SEAP reporter activity,RAW-Dual [1]; [4],1.14
CC(=O)OC1(C(C)=O)CCC2C3C=C(C)C4=CC(=O)CCC4(C)C3CCC21C (stereo unspecified) (library stock concentration (final ~1000-fold dilution): 10 mM),NF-kB SEAP reporter activity,RAW-Dual [2]; agonist: LPS (TLR4) 0.1 ug/mL,0.908
same,NF-kB SEAP reporter activity,RAW-Dual [2]; [5],1.22
same,NF-kB SEAP reporter activity,RAW-Dual [2]; [6],1.13
same,NF-kB SEAP reporter activity,RAW-Dual [2]; [7],1.27
O=C(NC1=CC(=O)[C@@H]2O[C@@H]2[C@@H]1O)c1ccccc1O (library stock concentration (final ~1000-fold dilution): 10 mM),NF-kB SEAP reporter activity,RAW-Dual [2]; agonist: LPS (TLR4) 0.1 ug/mL,0.954
same,NF-kB SEAP reporter activity,RAW-Dual [2]; [5],0.718
same,NF-kB SEAP reporter activity,RAW-Dual [2]; [6],0.356
same,NF-kB SEAP reporter activity,RAW-Dual [2]; [7],0.314
